Where a name gives a salt, the structure may show the parent alone.
Each compound was assayed on E18 rat cortical neuron-glia co-culture (assay: myelination (MBP fiber length per Olig2+ nucleus), % of 1 µM DAPT response (DMSO = 0) (% of DAPT); higher = more myelination, active = 50 or more). Details: 5 µM; treatment time: 8 days (DIV5-DIV13).
In short: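 The myelination value was the continuous straight MBP fiber length per Olig2+ nucleus, scaled between 0.1 % DMSO (0) and a 1 µM positive control (100). It was measured in primary E18 rat cortical co-cultures treated with library compounds at 1 or 5 µM in myelination medium from DIV5 through DIV13. Cells were fixed in 4 % paraformaldehyde and stained for MBP, Olig2 and DAPI, and four 10X fields per well were imaged in duplicate wells.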

Question: `COc1cc2c(cc1OC)[C@@]13CCN4CC5=CCO[C@H]6CC(=O)N2[C@H]1[C@H]6[C@H]5C[C@H]43` [Brucine] was tested. Which myelination did it give?
Answer: -15.7 (inactive)

Question: `CC(NC(C)(C)C)C(=O)c1cccc(Cl)c1` (centres undefined) [Bupropion] was tested. Which myelination did it give?
Answer: -31.8 (inactive)

Question: With `C[C@]12CC[C@H](O)CC1=CC[C@@H]1[C@@H]2CC[C@]2(C)C(=O)CC[C@@H]12` [Dehydroepiandrosterone] as the compound, how does the myelination read?
Answer: -6.07 (inactive)

Question: With `CC(C)(O)[C@@H]1[C@H]2OC(=O)[C@@H]1[C@]1(O)C[C@H]3O[C@]34C(=O)O[C@H]2[C@]14C` [Picrotin] as the compound, how does the myelination read?
Answer: -5.47 (inactive)

Question: How did the myelination turn out when `Oc1cc2c(cc1O)[C@H]1c3ccccc3CN[C@@H]1CC2` (racemic) [Dihydrexidine] was run?
Answer: -20.9 (inactive)

Question: For `CC[C@@H]1C=CC=CC[C@H](C)[C@@H](O)[C@@H](C)C(=O)[C@H](C)[C@@H](O)[C@H](C)C(=O)[C@H](C)[C@@H](O)[C@H](C)C=CC(=O)O[C@H]2[C@@H](C)[C@@H](CC1)O[C@@]1(CC[C@@H](C)[C@@H](C[C@H](C)O)O1)[C@@H]2C` [Oligomycin C], which myelination is on record?
Answer: 47.7 (inactive)

Question: With `FC(F)(F)c1cccc(N2CCNCC2)c1` [1-(3-trifluoromethylphenyl)piperazine hydrochloride (TFMPP)] as the compound, how does the myelination read?
Answer: -32.7 (inactive)

Question: Which myelination does the source give for `NC(=O)OCCCc1ccccc1` [Phenprobamate] here?
Answer: -11.4 (inactive)

Question: For `C[C@]12CCC(=O)C[C@@H]1CC[C@@H]1[C@@H]2CC[C@@]2(C)[C@H]1CC[C@]2(C)O` [Mestanolone], which myelination is on record?
Answer: -14.6 (inactive)

From the supplement of paper PMC4840960
